Drawing on PubChem BioAssay (Tox21), this text covers Potency for 38 compounds.

Values joined by “and” are separate entries in the source; they are usually repeats but may differ in a detail not shown here. Equal values may be shown once. Records with an inconclusive call do not appear. Where a call stands in place of a potency, no number is given. Active and inactive are the calls of the source. Unless noted, calls follow the shape of the dose curve; as a rule, active = well fitted cell-killing curve with a large enough effect in the repeat runs; inconclusive = weak or mixed curves, or effect the other way; inactive = no such curve, though single readings can be large or run the other way.

Chain of Progesterone receptor (Homo sapiens) (P06401 whole entry, looked up): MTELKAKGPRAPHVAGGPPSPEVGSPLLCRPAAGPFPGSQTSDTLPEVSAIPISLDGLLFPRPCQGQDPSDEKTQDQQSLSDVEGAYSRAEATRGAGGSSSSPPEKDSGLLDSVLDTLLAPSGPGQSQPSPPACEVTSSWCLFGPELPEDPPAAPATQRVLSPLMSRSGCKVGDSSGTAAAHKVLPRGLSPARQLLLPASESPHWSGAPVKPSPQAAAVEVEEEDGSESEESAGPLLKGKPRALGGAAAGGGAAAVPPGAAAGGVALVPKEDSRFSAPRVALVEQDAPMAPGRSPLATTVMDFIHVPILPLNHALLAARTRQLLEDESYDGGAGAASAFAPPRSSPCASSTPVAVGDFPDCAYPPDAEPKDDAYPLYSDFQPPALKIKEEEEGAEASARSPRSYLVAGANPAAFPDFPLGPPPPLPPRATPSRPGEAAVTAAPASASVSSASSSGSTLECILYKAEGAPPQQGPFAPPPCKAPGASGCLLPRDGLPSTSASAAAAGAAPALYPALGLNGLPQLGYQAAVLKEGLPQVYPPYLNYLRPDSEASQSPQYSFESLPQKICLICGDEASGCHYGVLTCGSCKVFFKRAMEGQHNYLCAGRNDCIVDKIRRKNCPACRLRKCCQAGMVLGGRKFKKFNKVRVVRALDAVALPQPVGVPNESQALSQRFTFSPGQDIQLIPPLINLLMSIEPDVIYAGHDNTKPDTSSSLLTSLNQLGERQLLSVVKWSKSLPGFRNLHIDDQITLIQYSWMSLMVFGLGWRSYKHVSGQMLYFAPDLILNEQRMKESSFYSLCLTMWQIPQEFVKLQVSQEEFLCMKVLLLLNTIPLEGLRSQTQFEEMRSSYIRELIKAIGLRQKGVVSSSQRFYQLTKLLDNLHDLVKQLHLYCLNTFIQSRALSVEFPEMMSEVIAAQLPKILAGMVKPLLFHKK

System in one test: not listed separately
The experiment in a line: qHTS assay to identify small molecule agonists of the estrogen receptor alpha (ER-alpha) signaling pathway in the presence of an antagonist - cell viability counter screen (AID 1259386). Also: nearly all actives have a fitted effect of over 30% in size. Also: potency is read from the fitted curve at half-maximal effect. Particulars: VM7Luc4E2 viability, CellTiter-Fluor fluorescence, 22 h; series mostly up to 92.4 µM. A digest of the protocol: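 Cells are starved of estrogens for 5 days in charcoal-stripped serum, seeded for 24hr and co-treated with ICI-182,780 (10.0nM final) and test compounds. After 22hr at 37C, viability is read as CellTiter-Fluor fluorescence.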
Background: In qHTS, concentration-response curves come from the screen itself.
As to `Cc1cc(C)c(C2=C(OC(=O)CC(C)(C)C)C3(CCCC3)OC2=O)c(C)c1`, the Potency entry is “inactive”. With `O=C(CBr)c1ccc(O)cc1`, the Potency result is “inactive”. The same measure, in the same setting: next, `Nc1ccc(Sc2ccc(N)cc2)cc1`: “inactive”; `COC(=O)N(C(=O)N1CO[C@@]2(C(=O)OC)Cc3cc(Cl)ccc3C2=N1)c1ccc(OC(F)(F)F)cc1`: “inactive”; `CCCCCCCCCC[N+](C)(C)CCCCCCCCCC`: 68.6 µM (active). Same read-out and setting: the value for `Cc1cc(C(C)(C)c2cc(C)c(O)c(C)c2)cc(C)c1O` was “inactive”; that for `COc1ccc(OC)c(C=O)c1` was “inactive”.

`C[C@]12CC[C@H]3[C@@H](CCC4=CC(=O)CC[C@@]43C)[C@@H]1CC[C@@H]2O`: the Potency entry is “inactive”. For the compound `CC(=O)O[C@H]1CC[C@@]2(C)C(=CC[C@@H]3[C@@H]2CC[C@]2(C)C(=O)CC[C@@H]32)C1`, the Potency entry was “inactive”. Still for that read-out and setting: next, `O=[N+]([O-])c1cc(C(F)(F)F)c(Cl)c([N+](=O)[O-])c1Cl`: 54.5 µM (active); `[Cd+2].[Cl-].[Cl-]`: 61.6 µM (active) and 54.5 µM (active); `CN(C)[C@@H]1C(=O)C(C(N)=O)=C(O)[C@@]2(O)C(=O)C3=C(O)c4c(O)ccc(Cl)c4[C@@](C)(O)[C@H]3C[C@@H]12`: “inactive”.

Take `Oc1c(Cl)c(Cl)cc(Cl)c1Cl`: the Potency result was “inactive”.

As for `CC(=O)C(Cl)(Cl)Cl`, the Potency was 18.7 µM (active). Same read-out and setting: next, `CN(C)C(=S)[S-].CN(C)C(=S)[S-].[Cu+2]`: 13.2 µM (active); `CC(=O)[O-].CC(=O)[O-].[Hg+2]`: 21.7 µM (active).

In the case of `COc1cccc2c1C(=O)c1c(O)c3c(c(O)c1C2=O)C[C@@](O)(C(=O)CO)CC3OC1CC(N2CCOC(OC)C2)C(O)C(C)O1` (stereo partly drawn), the Potency is 10.6 µM (active).

For `Cc1cc(C(F)(C(F)(F)F)C(F)(F)F)ccc1NC(=O)c1cccc(I)c1C(=O)NC(C)(C)CS(C)(=O)=O`, the Potency entry was “inactive”. Still for that read-out and setting: next, `C[C@H]1CC[C@@H]2[C@@H](C)[C@H]3[C@H](C[C@H]4[C@@H]5CC=C6CC(O[C@@H]7O[C@H](CO)[C@H](O)[C@H](O[C@@H]8O[C@H](CO)[C@@H](O)[C@H](O)[C@H]8O)[C@H]7O[C@H]7O[C@@H](C)[C@H](O)[C@@H](O)[C@H]7O)CC[C@]6(C)[C@H]5CC[C@]34C)N2C1` (stereo partly drawn): 28.2 µM (active). With `CCOCn1c(-c2ccc(Cl)cc2)c(C#N)c(Br)c1C(F)(F)F`, the Potency is 8.63 µM (active).

For `C[C@@H]1CC[C@@]2(OC1)O[C@H]1[C@@H](O)[C@H]3[C@@H]4CC[C@H]5C[C@@H](O[C@@H]6O[C@H](CO)[C@H](O[C@@H]7O[C@H](CO)[C@@H](O)[C@H](O[C@@H]8OC[C@@H](O)[C@H](O)[C@H]8O)[C@H]7O[C@@H]7O[C@H](CO)[C@@H](O)[C@H](O[C@@H]8O[C@H](CO)[C@@H](O)[C@H](O)[C@H]8O)[C@H]7O)[C@H](O)[C@H]6O)[C@H](O)C[C@]5(C)[C@H]4CC[C@]3(C)[C@H]1[C@@H]2C`, the Potency is 72.8 µM (active). Still for that read-out and setting: the value for `O=S(=O)(c1ccc(Cl)cc1)c1ccc(Cl)cc1` was “inactive”; that for `CCCCCCCCCCCCCC[P+](CCCCCC)(CCCCCC)CCCCCC` (tested in a mixture with another compound) was 17.2 µM (active). Still for that read-out and setting: the value for `O=C(O)COc1nc(Cl)c(Cl)cc1Cl` was “inactive”; that for `CC(C)OC(=O)C(O)(c1ccc(Cl)cc1)c1ccc(Cl)cc1` was “inactive”; that for `O=c1ssc(Cl)c1Cl` was “inactive”.

For `CC1(C)CC/C(=C/c2ccc(Cl)cc2)C1(O)Cn1cncn1` (stereo not drawn), the Potency entry is “inactive”. On to `c1cc[c]([Sb]([c]2ccccc2)[c]2ccccc2)cc1`, for which the Potency entry was “inactive”. Still for that read-out and setting: next, `[CH3][Hg][Cl]`: “inactive”. `[Hg+2].[I-].[I-]`: the Potency was 61.1 µM (active). On to `CC(C)(O)c1cnn2c(-c3ccc(F)c(-c4c(F)cccc4C#N)c3)cnc2n1`, for which the Potency result is “inactive”. Same read-out and setting: next, `CC(C)(c1ccc(O)c(-c2ccccc2)c1)c1ccc(O)c(-c2ccccc2)c1`: 61.1 µM (active). Same read-out and setting: the value for `CC(C)OC(=S)S` was “inactive”; that for `C=CC(=O)OCC(COC(=O)C=C)(COC(=O)C=C)COC(=O)C=C` was 13.7 µM (active).

Consider `CC(C)[C@H](C(=O)O[C@H](C#N)c1cccc(Oc2ccccc2)c1)c1ccc(Cl)cc1`, for which the Potency result is “inactive”.

The next test has as its target Progesterone receptor (Homo sapiens) (UniProt P06401). Description: qHTS assay to identify small molecule agonists of the progesterone receptor (PR) signaling pathway (AID 1346784; calls by dose curve; also: nearly all actives have a fitted effect of over 30% in size). As to conditions: PR-UAS-bla HEK293T, beta-lactamase FRET ratio, 16 h; series mostly up to 92.4 µM. A digest of the protocol: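 Cells (PR-UAS-bla HEK 293T, GripTite) were plated in assay medium containing 2% charcoal-stripped FBS and incubated 6 hr. Test compounds in DMSO were added for 16 hr at 37C. FRET substrate was then loaded for 2 hr at room temperature before fluorescence reading.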
For `O=C1NCN(c2ccccc2)C12CCN(CC1COc3ccccc3O1)CC2` (stereo not drawn), the Potency result was “inactive”. Same read-out and setting: the value for `O=C(CCCN1CCC2(CC1)C(=O)NCN2c1ccccc1)c1ccc(F)cc1` was “inactive”.

As for `O=CC(Br)(Br)Br`, the Potency result is “inactive”.

A further test shares this target. The experiment in a line: qHTS assay to identify small molecule antagonists of the progesterone receptor (PR) signaling pathway (AID 1346795; active = well fitted inhibition curve with a large enough effect in the signal ratio in the repeat runs, not every such curve was filed as active; the % refers to the signal ratio). Particulars: PR-UAS-bla HEK293T, beta-lactamase FRET ratio, 16 h; series mostly up to 92.4 µM. Summed up: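 Antagonist mode: compounds tested against 1 nM (final) promegestone stimulation in HEK293T cells expressing PR-UAS-bla reporter, 16 hr at 37C, 5% CO2; beta-lactamase activity detected via B/G FRET substrate after 2 hr at room temperature.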
On to `O=C1NCN(c2ccccc2)C12CCN(CC1COc3ccccc3O1)CC2` (stereo not drawn), for which the Potency entry was “inactive”. Same read-out and setting: the value for `O=C(CCCN1CCC2(CC1)C(=O)NCN2c1ccccc1)c1ccc(F)cc1` was “inactive”; that for `O=CC(Br)(Br)Br` was “inactive”.

System in a further test: not listed separately
The experiment in a line: qHTS assay to identify small molecule antagonists of the progesterone receptor (PR) signaling pathway - cell viability counter screen (AID 1346798). Also: nearly all actives have a fitted effect of over 50% in size. Also: potency is read from the fitted curve at half-maximal effect. Particulars: PR-UAS-bla HEK293T viability, CellTiter-Glo luminescence, 16 h; series mostly up to 92.4 µM. Summed up: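 Counter screen for cytotoxicity: viability of PR-UAS-bla HEK293T cells was measured with CellTiter-Glo luminescence following 16 hr compound exposure in the presence of R5020.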
As for `Cc1cc(C)c(C2=C(OC(=O)CC(C)(C)C)C3(CCCC3)OC2=O)c(C)c1`, the Potency entry was “inactive”. On the same count and under the same terms, next, `O=C1NCN(c2ccccc2)C12CCN(CC1COc3ccccc3O1)CC2` (stereo not drawn): “inactive”. Still for that read-out and setting: next, `CCCCCCCCCC[N+](C)(C)CCCCCCCCCC`: 19.3 µM (active); `Cc1cc(C(C)(C)c2cc(C)c(O)c(C)c2)cc(C)c1O`: 41.8 µM (active); `COc1ccc(OC)c(C=O)c1`: “inactive”. On the same count and under the same terms, the value for `CC(=O)O[C@H]1CC[C@@]2(C)C(=CC[C@@H]3[C@@H]2CC[C@]2(C)C(=O)CC[C@@H]32)C1` was 68.6 µM (active); that for `O=[N+]([O-])c1cc(C(F)(F)F)c(Cl)c([N+](=O)[O-])c1Cl` was 54.5 µM (active); that for `O=C(CCCN1CCC2(CC1)C(=O)NCN2c1ccccc1)c1ccc(F)cc1` was “inactive”. With `[Cd+2].[Cl-].[Cl-]`, the Potency was 4.36 µM (active) and 2.73 µM (active). Still for that read-out and setting: next, `CN(C)[C@@H]1C(=O)C(C(N)=O)=C(O)[C@@]2(O)C(=O)C3=C(O)c4c(O)ccc(Cl)c4[C@@](C)(O)[C@H]3C[C@@H]12`: “inactive”. Turning to `Oc1c(Cl)c(Cl)cc(Cl)c1Cl`, the Potency entry was “inactive”. Still for that read-out and setting: the value for `CC(=O)C(Cl)(Cl)Cl` was “inactive”. Still for that read-out and setting: next, `CN(C)C(=S)[S-].CN(C)C(=S)[S-].[Cu+2]`: 1.18 µM (active); `CC(=O)[O-].CC(=O)[O-].[Hg+2]`: 1.37 µM (active); `COc1cccc2c1C(=O)c1c(O)c3c(c(O)c1C2=O)C[C@@](O)(C(=O)CO)CC3OC1CC(N2CCOC(OC)C2)C(O)C(C)O1` (stereo partly drawn): 0.266 µM (active).

For the compound `Cc1cc(C(F)(C(F)(F)F)C(F)(F)F)ccc1NC(=O)c1cccc(I)c1C(=O)NC(C)(C)CS(C)(=O)=O`, the Potency result is “inactive”. In the case of `C[C@H]1CC[C@@H]2[C@@H](C)[C@H]3[C@H](C[C@H]4[C@@H]5CC=C6CC(O[C@@H]7O[C@H](CO)[C@H](O)[C@H](O[C@@H]8O[C@H](CO)[C@@H](O)[C@H](O)[C@H]8O)[C@H]7O[C@H]7O[C@@H](C)[C@H](O)[C@@H](O)[C@H]7O)CC[C@]6(C)[C@H]5CC[C@]34C)N2C1` (stereo partly drawn), the Potency was 31.6 µM (active). Turning to `CCOCn1c(-c2ccc(Cl)cc2)c(C#N)c(Br)c1C(F)(F)F`, the Potency is 12.2 µM (active).

`C[C@@H]1CC[C@@]2(OC1)O[C@H]1[C@@H](O)[C@H]3[C@@H]4CC[C@H]5C[C@@H](O[C@@H]6O[C@H](CO)[C@H](O[C@@H]7O[C@H](CO)[C@@H](O)[C@H](O[C@@H]8OC[C@@H](O)[C@H](O)[C@H]8O)[C@H]7O[C@@H]7O[C@H](CO)[C@@H](O)[C@H](O[C@@H]8O[C@H](CO)[C@@H](O)[C@H](O)[C@H]8O)[C@H]7O)[C@H](O)[C@H]6O)[C@H](O)C[C@]5(C)[C@H]4CC[C@]3(C)[C@H]1[C@@H]2C`: the Potency was 16.3 µM (active). With `CCCCCCCCCCCCCC[P+](CCCCCC)(CCCCCC)CCCCCC` (tested in a mixture with another compound), the Potency was 30.6 µM (active). With `O=CC(Br)(Br)Br`, the Potency result is “inactive”. Same read-out and setting: next, `CC(C)OC(=O)C(O)(c1ccc(Cl)cc1)c1ccc(Cl)cc1`: “inactive”; `O=c1ssc(Cl)c1Cl`: “inactive”; `[CH3][Hg][Cl]`: “inactive”. Still for that read-out and setting: the value for `[Hg+2].[I-].[I-]` was 6.11 µM (active). Same read-out and setting: next, `CC(C)OC(=S)S`: 7.7 µM (active). Take `C=CC(=O)OCC(COC(=O)C=C)(COC(=O)C=C)COC(=O)C=C`: the Potency was 17.2 µM (active).
